Structures can show the parent of a compound that is named as a salt.
Tested on: A431
Assay: LBPA endosome anti-LBPA integrated intensity (sum per cell), Z-score; higher = more LBPA staining
Settings: compound concentration in added solution (µM; 5 µl added to 20 µl cells): 10; 18 h
Outline: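 After 18 h on 5 µl of 10 µM compound solution in duplicate 384-well imaging plates, HeLa MZ or A431 cells, seeded at 3,500 per well in 20 µl, were fixed with 4% PFA. They were then labelled with 6C4 anti-LBPA antibody, filipin, propidium iodide and CellTracker green, and four 20× fields were recorded per well. Integrated LBPA or filipin intensity per cell, whole-cell or within LBPA endosomes, came from MetaXpress segmentation and was normalised to Z-scores in AcuityXpress.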

Row | SMILES | LBPA endosome anti-LBPA integrated intensity (z-score)
1 | CN1CCN(CC(=O)N2c3ccccc3C(=O)Nc3cccnc32)CC1 [Pirenzepine dihydrochloride] | -0.619
2 | O=C(O)/C=C/c1ccc(Cn2ccnc2)cc1 [Ozagrel hydrochloride] | -0.373
3 | CC(=O)[C@H]1CC[C@H]2[C@@H]3C=CC4=CC(=O)CC[C@@]4(C)[C@@H]3CC[C@]12C [Dydrogesterone] | 1.19
4 | COc1ccc2cc([C@H](C)C(=O)O)ccc2c1 [Naproxen] | -0.53
5 | CC(=O)[C@H]1CC[C@H]2[C@@H]3C[C@H](C)C4=CC(=O)CC[C@]4(C)[C@H]3[C@@H](O)C[C@]12C [Medrysone] | 1.76
6 | CCCCc1oc2ccccc2c1C(=O)c1cc(I)c(OCCN(CC)CC)c(I)c1 [Amiodarone hydrochloride] | 1.78
7 | CN(C)CCC(c1ccc(Br)cc1)c1ccccn1 (centres undefined) [Brompheniramine maleate] | -0.686
8 | CCN(CC)C(C)CN1c2ccccc2Sc2ccccc21 (centres undefined) [Ethopropazine hydrochloride] | 3.1
9 | O=C(O)c1cc(/N=N/c2ccc(S(=O)(=O)Nc3ccccn3)cc2)ccc1O [Sulfasalazine] | -0.338
10 | CCCc1ncc(C[n+]2ccccc2C)c(N)n1 [Amprolium hydrochloride] | -0.558
11 | Cc1ncc([N+](=O)[O-])n1CC(C)O (centres undefined) [Secnidazole] | -0.291
12 | OC(CCN1CCCCC1)(c1ccccc1)C1CC2C=CC1C2 (centres undefined) [Biperiden hydrochloride] | 1.21
13 | NC12CC3CC(CC(C3)C1)C2 [Adamantamine fumarate] | -0.644
14 | OCCN1CCN(CCCN2c3ccccc3C=Cc3ccccc32)CC1 [Opipramol dihydrochloride] | 0.228
15 | COc1cc(NS(=O)(=O)c2ccc(N)cc2)ncn1 [Sulfamonomethoxine] | -0.448
16 | Cc1cc(-c2ccccc2)nnc1NCCN1CCOCC1 [Minaprine dihydrochloride] | -0.498
17 | Clc1ccc2nsnc2c1NC1=NCCN1 [Tizanidine HCl] | -0.331
18 | CN(C)CCOC(c1ccccc1)c1ccccc1 [Diphenhydramine hydrochloride] | -0.431
19 | CN(C)CCCO[C@@H]1[C@H]2OC(C)(C)O[C@H]2O[C@@H]1[C@H](O)CO [Amiprilose hydrochloride] | -0.365
20 | NC(=O)N/N=C/c1ccc([N+](=O)[O-])o1 [Nitrofural] | -0.562

Row | SMILES | LBPA endosome anti-LBPA integrated intensity (z-score)
21 | N[C@@H](C(=O)N[C@@H]1C(=O)N2C(C(=O)O)=C(Cl)CS[C@H]12)c1ccccc1 [Cefaclor hydrate] | -0.551
22 | COc1ccc(C(=O)NCc2ccc(OCCN(C)C)cc2)cc1OC [Itopride] | -0.646
23 | CC1(C)O[C@@H]2C[C@H]3[C@@H]4C[C@H](F)C5=CC(=O)C=C[C@]5(C)[C@@]4(F)[C@@H](O)C[C@]3(C)[C@]2(C(=O)CO)O1 [Fluocinolone acetonide] | -0.172
24 | NCC[C@H](O)C(=O)N[C@@H]1C[C@H](N)[C@@H](O[C@H]2O[C@H](CN)[C@@H](O)[C@H](O)[C@H]2O)[C@H](O)[C@H]1O[C@H]1O[C@H](CO)[C@@H](O)[C@H](N)[C@H]1O [Amikacin hydrate] | -0.71
25 | CC(C)c1c(C(=O)Nc2ccccc2)c(-c2ccccc2)c(-c2ccc(F)cc2)n1CC[C@@H](O)C[C@@H](O)CC(=O)O [Atorvastatin] | -0.737
26 | CCOC(=O)O[C@]1(C(=O)COC(=O)CC)CC[C@H]2[C@@H]3CCC4=CC(=O)C=C[C@]4(C)[C@H]3[C@@H](O)C[C@@]21C [Prednicarbate] | -0.408
27 | CC(=O)N[C@@H](CS)C(=O)O [Acetylcysteine] | -0.477
28 | CCCCC(CC)CN1CN(CC(CC)CCCC)CC(C)(N)C1 (centres undefined) [Hexetidine] | 0.287
29 | Cc1ccc2c(c1)c1c3n2CCNC3CCC1 (centres undefined) [Pirlindole mesylate] | 0.0753
30 | CCN1CCN(C(=O)N[C@@H](C(=O)N[C@@H]2C(=O)N3[C@@H]2SC(C)(C)[C@@H]3C(=O)O)c2ccccc2)C(=O)C1=O [Piperacillin sodium salt] | -0.232
31 | NC(=O)N1c2ccccc2C=Cc2ccccc21 [Carbamazepine] | -0.439
32 | CN1CCC(=C2c3ccccc3C=Cc3ccccc32)CC1 [Cyproheptadine hydrochloride] | 2.41
33 | CC(=O)c1ccc(S(=O)(=O)NC(=O)NC2CCCCC2)cc1 [Acetohexamide] | -0.506
34 | CNNCc1ccc(C(=O)NC(C)C)cc1 [Procarbazine hydrochloride] | -0.593
35 | CC(C)NNC(=O)c1ccncc1 [Iproniazide phosphate] | -0.439
36 | Cc1cc(-n2c(=O)[nH]c(=O)n(C)c2=O)ccc1Oc1ccc(SC(F)(F)F)cc1 [Toltrazuril] | -0.328
37 | Cc1c(NC(=O)c2cccnc2)c(=O)n(-c2ccccc2)n1C [Nifenazone] | -0.531
38 | C[C@@H](O)[C@H]1C(=O)N2C(C(=O)O)=C(SCCNC=N)C[C@H]12 [Imipenem] | -0.41
39 | CN(C)CC/C=C1\c2ccccc2CSc2ccccc21 [Dosulepin hydrochloride] | 1.61
